Results as given in the supplement of paper PMC11732987, “Enantioselective OTUD7B fragment discovery through chemoproteomics screening and high-throughput optimisation” (Communications Chemistry, 2025).

Legend:
Assay in all cases: log2 ratio of Biotin-Ahx-Ub-VS probe labelling (fragment/DMSO); higher = less target engagement (more negative = stronger competition), active = hit call of the paper (q ≤ 0.05, log2 ratio ≤ -1)
Conditions in all cases: compound concentration: 200 uM; treatment time: 3 h
USP34 = USP34 (UniProt Q70CQ2)
In short: (§1)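 Triplicate samples of HEK293T lysate, 495 µg each, received fragment at 200 µM or vehicle for 3 h, followed by Biotin-Ahx-Ub-VS (0.5 µM final) for 1 h. After NeutrAvidin enrichment of labelled DUBs and LysC/trypsin digestion, peptides were run by diaPASEF LC-MS/MS. The values are average log2 fragment/vehicle ratios from global-median-normalised Spectronaut label-free quantities, tested by unpaired t-test on proteins having ≥2 unique peptides.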

USP36 = molecular target: T1, USP36 (UniProt Q9P275)
T1 sequence (whole entry): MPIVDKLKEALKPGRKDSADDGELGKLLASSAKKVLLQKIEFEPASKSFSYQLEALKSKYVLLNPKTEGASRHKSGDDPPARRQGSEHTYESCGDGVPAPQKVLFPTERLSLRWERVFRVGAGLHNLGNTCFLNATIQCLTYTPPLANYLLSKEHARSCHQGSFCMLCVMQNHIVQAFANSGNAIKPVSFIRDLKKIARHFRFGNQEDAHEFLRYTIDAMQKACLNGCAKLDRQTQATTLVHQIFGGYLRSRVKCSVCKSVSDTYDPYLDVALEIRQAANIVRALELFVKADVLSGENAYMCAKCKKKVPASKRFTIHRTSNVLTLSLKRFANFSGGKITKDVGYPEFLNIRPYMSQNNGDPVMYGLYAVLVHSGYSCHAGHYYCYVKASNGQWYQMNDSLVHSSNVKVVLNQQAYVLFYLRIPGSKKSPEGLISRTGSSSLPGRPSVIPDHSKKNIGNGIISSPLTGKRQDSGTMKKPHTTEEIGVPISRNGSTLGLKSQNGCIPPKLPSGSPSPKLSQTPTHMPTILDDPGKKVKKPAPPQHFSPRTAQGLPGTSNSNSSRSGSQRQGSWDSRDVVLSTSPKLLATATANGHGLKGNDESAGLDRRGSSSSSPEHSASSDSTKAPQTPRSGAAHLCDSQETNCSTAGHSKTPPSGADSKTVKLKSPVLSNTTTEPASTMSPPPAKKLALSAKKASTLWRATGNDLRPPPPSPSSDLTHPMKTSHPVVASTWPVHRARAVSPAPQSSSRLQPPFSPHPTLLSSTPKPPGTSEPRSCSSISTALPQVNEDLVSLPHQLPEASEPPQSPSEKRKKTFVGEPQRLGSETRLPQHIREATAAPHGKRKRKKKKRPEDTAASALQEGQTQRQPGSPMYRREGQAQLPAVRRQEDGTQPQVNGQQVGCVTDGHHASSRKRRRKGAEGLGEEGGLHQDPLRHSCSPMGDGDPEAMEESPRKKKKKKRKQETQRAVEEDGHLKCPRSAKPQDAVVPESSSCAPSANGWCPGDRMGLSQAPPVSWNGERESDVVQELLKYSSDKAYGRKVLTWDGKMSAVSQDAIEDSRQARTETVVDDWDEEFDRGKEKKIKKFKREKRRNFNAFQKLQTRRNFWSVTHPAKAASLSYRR
In short: as §1

USP38 = molecular target: T2, USP38 (UniProt Q8NB14)
T2 sequence (whole entry): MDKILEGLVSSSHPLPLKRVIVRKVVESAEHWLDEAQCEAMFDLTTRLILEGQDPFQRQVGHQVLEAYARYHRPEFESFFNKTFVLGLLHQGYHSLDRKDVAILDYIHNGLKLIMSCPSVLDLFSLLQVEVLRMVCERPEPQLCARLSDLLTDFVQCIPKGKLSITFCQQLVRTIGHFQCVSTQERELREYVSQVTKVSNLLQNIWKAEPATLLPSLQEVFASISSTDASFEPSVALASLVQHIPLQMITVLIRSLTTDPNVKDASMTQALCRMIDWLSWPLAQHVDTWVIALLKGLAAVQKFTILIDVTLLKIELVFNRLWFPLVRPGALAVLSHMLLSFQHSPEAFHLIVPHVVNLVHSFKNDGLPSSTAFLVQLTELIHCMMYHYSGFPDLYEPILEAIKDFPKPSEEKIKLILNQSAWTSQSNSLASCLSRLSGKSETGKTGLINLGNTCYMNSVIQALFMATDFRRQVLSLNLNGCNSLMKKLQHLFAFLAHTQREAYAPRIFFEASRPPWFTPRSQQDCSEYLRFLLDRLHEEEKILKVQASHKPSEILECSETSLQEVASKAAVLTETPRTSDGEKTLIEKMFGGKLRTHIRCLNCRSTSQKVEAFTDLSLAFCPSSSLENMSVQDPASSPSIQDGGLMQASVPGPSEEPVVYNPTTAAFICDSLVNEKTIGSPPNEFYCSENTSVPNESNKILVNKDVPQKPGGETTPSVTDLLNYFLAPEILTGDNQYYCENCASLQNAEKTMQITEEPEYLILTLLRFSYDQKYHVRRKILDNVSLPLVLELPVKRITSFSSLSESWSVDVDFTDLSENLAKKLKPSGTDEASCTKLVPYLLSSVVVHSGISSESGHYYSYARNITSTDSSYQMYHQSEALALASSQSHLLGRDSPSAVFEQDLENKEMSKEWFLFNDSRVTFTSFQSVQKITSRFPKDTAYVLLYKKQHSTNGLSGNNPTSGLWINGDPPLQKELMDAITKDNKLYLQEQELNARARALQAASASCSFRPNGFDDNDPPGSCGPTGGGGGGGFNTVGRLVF
In short: as §1

USP39 = molecular target: T3, USP39 (UniProt Q53GS9)
T3 sequence (whole entry): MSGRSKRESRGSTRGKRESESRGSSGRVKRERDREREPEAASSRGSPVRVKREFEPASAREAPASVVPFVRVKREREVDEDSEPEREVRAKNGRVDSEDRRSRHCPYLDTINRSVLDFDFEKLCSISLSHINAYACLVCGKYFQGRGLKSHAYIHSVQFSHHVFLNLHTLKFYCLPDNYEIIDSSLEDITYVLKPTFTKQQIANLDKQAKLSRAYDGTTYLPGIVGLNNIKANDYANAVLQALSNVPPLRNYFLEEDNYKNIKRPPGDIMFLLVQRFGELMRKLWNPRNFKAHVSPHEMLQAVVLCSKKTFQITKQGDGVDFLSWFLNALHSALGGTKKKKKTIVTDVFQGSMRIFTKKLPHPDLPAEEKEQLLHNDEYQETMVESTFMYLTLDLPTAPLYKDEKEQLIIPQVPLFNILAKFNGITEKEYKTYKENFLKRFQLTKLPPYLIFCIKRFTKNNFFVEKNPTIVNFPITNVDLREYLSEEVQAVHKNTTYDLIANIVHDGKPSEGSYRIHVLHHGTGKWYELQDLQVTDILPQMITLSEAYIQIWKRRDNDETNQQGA
In short: as §1

USP4 = molecular target: T4, USP4 (UniProt Q13107)
T4 sequence (whole entry): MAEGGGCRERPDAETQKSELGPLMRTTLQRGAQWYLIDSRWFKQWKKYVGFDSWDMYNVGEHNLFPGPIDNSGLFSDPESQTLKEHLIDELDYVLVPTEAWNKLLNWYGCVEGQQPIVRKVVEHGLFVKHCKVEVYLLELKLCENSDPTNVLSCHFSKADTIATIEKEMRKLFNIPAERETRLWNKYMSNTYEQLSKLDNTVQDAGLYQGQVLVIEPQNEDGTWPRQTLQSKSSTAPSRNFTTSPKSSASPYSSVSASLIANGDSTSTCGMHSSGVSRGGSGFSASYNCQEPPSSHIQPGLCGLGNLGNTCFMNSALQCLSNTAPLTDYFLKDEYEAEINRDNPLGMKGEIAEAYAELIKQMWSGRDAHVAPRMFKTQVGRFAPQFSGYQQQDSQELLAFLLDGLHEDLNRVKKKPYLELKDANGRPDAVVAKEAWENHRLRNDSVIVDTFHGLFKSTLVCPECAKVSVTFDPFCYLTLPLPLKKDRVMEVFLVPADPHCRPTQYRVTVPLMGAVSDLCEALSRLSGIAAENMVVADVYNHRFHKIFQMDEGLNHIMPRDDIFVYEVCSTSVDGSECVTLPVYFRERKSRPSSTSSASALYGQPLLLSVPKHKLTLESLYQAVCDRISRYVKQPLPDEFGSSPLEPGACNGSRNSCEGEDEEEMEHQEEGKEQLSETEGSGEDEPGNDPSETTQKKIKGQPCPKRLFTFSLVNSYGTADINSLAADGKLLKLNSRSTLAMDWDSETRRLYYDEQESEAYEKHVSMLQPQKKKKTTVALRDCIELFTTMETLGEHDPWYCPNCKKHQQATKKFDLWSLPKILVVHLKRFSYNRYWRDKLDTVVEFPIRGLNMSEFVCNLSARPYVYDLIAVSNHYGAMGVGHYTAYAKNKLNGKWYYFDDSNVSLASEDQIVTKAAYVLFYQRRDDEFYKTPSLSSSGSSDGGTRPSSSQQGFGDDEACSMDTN
In short: as §1

Measured: log2 ratio of Biotin-Ahx-Ub-VS probe labelling

Chain of USP34 (Q70CQ2 whole entry, the tested form may be a part): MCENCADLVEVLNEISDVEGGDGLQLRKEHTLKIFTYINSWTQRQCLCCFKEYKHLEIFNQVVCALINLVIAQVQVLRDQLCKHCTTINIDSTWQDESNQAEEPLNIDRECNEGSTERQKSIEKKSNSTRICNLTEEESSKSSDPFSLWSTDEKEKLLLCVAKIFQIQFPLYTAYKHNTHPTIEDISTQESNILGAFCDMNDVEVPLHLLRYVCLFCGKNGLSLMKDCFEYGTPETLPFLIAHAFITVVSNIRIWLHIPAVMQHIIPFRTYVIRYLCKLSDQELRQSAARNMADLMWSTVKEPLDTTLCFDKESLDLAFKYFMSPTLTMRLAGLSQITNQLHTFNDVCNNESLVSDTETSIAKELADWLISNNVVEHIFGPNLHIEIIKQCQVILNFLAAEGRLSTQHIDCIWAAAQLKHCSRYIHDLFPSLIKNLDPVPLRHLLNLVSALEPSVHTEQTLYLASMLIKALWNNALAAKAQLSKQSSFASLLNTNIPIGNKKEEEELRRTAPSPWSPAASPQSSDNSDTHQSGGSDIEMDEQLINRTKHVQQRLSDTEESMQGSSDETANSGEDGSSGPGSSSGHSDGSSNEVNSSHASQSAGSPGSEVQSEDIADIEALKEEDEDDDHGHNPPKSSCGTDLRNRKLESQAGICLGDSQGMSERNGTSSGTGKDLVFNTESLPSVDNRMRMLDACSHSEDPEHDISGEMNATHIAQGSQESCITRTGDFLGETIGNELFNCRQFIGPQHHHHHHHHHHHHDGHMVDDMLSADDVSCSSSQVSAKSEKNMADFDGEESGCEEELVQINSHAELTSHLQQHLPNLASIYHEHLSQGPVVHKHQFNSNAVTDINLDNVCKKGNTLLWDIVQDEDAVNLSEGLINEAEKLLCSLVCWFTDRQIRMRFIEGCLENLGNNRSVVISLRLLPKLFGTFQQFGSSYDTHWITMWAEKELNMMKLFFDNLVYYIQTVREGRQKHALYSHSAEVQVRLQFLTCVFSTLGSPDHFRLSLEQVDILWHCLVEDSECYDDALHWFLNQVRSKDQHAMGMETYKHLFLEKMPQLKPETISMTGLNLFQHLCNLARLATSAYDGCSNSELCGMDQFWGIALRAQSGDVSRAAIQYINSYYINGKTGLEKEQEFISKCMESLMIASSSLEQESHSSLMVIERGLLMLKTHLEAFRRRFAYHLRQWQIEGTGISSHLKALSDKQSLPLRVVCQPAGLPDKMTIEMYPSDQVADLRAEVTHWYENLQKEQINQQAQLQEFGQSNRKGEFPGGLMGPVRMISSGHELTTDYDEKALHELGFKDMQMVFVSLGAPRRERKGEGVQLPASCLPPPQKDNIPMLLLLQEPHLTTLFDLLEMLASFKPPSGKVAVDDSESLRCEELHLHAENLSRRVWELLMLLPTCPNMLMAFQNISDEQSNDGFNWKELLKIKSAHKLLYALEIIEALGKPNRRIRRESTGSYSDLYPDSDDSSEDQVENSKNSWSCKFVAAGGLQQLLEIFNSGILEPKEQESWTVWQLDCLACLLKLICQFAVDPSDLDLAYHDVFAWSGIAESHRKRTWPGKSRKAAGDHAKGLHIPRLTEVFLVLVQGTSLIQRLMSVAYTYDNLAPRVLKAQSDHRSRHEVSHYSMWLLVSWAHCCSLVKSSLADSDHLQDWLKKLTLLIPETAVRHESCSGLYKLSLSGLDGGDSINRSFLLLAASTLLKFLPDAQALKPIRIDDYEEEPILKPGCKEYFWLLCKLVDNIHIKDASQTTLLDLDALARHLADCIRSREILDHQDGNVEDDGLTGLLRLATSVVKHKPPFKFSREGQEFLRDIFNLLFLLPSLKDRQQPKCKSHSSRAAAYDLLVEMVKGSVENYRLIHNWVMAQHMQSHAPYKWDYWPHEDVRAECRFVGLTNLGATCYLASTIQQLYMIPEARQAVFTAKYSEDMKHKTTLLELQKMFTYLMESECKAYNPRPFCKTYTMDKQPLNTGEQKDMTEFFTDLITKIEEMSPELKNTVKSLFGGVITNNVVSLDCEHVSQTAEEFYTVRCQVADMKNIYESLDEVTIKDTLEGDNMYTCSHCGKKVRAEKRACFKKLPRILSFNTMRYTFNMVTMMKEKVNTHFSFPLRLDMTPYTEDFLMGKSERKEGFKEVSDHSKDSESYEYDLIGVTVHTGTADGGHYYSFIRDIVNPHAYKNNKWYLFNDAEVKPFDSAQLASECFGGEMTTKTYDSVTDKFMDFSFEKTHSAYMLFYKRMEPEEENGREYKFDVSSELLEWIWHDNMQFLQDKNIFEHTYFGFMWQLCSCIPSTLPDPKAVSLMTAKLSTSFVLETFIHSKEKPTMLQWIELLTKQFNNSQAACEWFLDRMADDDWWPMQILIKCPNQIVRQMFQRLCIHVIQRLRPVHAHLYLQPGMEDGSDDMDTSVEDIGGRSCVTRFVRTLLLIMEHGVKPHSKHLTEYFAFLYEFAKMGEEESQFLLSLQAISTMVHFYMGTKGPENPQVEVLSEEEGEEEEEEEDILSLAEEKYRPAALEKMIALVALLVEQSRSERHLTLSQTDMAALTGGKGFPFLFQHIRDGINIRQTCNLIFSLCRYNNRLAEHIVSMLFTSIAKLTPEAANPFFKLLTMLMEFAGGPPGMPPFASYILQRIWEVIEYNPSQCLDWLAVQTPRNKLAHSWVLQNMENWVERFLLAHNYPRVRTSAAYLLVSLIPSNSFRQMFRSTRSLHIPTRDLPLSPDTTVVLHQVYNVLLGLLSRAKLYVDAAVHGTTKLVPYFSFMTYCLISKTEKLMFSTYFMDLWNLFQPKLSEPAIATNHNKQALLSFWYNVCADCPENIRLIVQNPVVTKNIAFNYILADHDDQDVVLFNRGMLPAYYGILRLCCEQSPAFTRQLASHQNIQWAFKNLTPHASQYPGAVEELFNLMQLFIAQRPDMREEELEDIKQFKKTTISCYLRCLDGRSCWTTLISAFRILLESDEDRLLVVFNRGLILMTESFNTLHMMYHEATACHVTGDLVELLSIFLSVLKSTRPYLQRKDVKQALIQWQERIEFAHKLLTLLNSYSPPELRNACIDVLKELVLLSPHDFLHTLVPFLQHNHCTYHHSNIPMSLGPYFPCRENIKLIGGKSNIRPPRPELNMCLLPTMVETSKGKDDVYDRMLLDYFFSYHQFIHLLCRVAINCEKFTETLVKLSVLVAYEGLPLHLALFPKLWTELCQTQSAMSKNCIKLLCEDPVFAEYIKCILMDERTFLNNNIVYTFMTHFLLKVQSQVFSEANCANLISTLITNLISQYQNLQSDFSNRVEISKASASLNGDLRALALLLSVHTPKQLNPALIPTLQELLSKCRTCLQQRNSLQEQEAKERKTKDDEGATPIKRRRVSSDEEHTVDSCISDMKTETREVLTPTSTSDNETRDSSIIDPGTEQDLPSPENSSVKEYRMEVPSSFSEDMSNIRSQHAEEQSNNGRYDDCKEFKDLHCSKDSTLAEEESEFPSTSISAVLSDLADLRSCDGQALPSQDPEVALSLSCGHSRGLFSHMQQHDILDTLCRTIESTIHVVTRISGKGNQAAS

COc1ccc(Cl)cc1NC(=O)CCl
inactive: USP34 -0.301 | USP36 -0.44 | USP38 -0.283 | USP39 0.264 | USP4 -0.469
